Here are results for 47 molecules from ChEMBL document CHEMBL3988442, “University of Dundee, Small-Polar-MMV Screening Library” (2021).

The whole screen tested about 48,000 compounds, of which about 13,000 (27%) showed an effect of 50% or more. The list shows a part of the results.

This assay deals with Wolbachia pipientis. Kind of assay: Anti-Wolbachia Cell-Based Screen. In kind it is functional. Also noted: scale not given: in the data most compounds retested in dose-response had high values. To be noted: 5 µM.
For `Cc1cnc(CCNC(=O)NCCOc2ncccc2Cl)s1`, the “Percent Effect” value was -4.9%.
As to `COCCN1CCCC1(C)c1nc(C)cc(N)n1` (configuration not stated), the “Percent Effect” value came out at 125.2%.
The same measure for `CN(C)S(=O)(=O)N1CC[C@]2(O)CCN(c3ncccn3)C[C@@H]2C1`: 8.402%; for `CC(=O)c1ccc(NC(=O)N[C@H](C(=O)O)C(C)C)cc1`: 99.56%.
In the case of `NCC1Cc2cc(Oc3cc(F)c(CN4CCCC4)c(F)c3)ccc2O1` (configuration not stated) it was -5.798%; in that of `CN(C)C(=O)N1CCCn2nc(CNC(=O)CCc3ccsc3)cc2C1`, -5.491%.
The same measure for `COc1cccc2c1OCC(CNC(=O)Cc1csc(C(C)=O)c1)C2` (configuration not stated): -8.032%; for `CNC(=O)C(C)CN(C)C(=O)Nc1ccc(Cl)cc1-n1cccc1` (configuration not stated): 0.2413%.
Consider `CCCc1ccc(S(=O)(=O)NC2(CC(N)=O)CCC2)cc1`, for which the “Percent Effect” value is -11.45%.
The same measure for `CC(=O)N1CCCN(C(=O)Cc2c(C)nc(C)[nH]c2=O)CC1`: -4.556%.
In the case of `NS(=O)(=O)N1CCc2ccc(NC(=O)CC(F)(F)F)cc21` it was -10.92%.
The same measure for `CC1CCN(S(=O)(=O)NC(C)Cc2ccco2)CC1` (configuration not stated): 1.293%.
As to `COc1ccc(C(C)Nc2ncc(C(N)=O)cc2Cl)cc1OC` (configuration not stated), the “Percent Effect” value is given as 2.755%.
In the case of `COc1ccccc1C(C)Nc1ncc(C(N)=O)cc1Cl` (configuration not stated) it was 2.47%; in that of `CC(=O)N1CCOCC2(CCN(Cc3ccc(C)s3)CC2)C1.O=C(O)C(F)(F)F`, -6.944%.
In the case of `Cc1ccc(NCCCNC(=O)NCc2c(C)cc(C)[nH]c2=O)nc1` it was 7.392%; in that of `CCN(Cc1ccc2c(c1)OCO2)S(=O)(=O)N(C)C(C)C`, 112.9%; in that of `CCn1ccnc1SCCn1cnc2ccsc2c1=O`, -20.68%.
In the case of `CCc1ccc(NC(=O)N2C[C@H]3C[C@H](C(=O)NC)[C@@H](C2)O3)cc1` it was -8.923%; in that of `Cc1cnc(CN(C)C2CCN(CC(=O)N(C)c3nccs3)C2)o1` (configuration not stated), -8.119%; in that of `CC(O)C(=O)N1CCN(c2ccccc2Cl)C(=O)C1` (configuration not stated), -6.675%.
In the case of `Cc1noc([C@]23COC[C@H]2CN(C(=O)C2CCOCC2)C3)n1`, the “Percent Effect” value is given as -8.72%.
As for `CN(Cc1nnc(C2CC2)n1C)C1CCN(CCc2ccccc2)C1` (configuration not stated), the “Percent Effect” value is -2.973%.
In the case of `Cc1ccc(CN2CCc3onc(C(=O)Nc4cccnc4)c3C2)o1.O=C(O)C(F)(F)F.O=C(O)C(F)(F)F` it was 119.7%; in that of `Cn1ccnc1C(=O)N[C@@H]1CN(Cc2ccc(F)cc2)[C@@H]2CCCO[C@@H]21.O=C(O)C(F)(F)F`, 106%.
The same measure for `Cc1nc(CCN2CCCCC2)n(-c2ccc(F)cc2)n1`: -12.73%.
For the molecule `COc1ccc(C(C(=O)O)N2CCCN(C3CCCCC3)CC2)cn1` (configuration not stated), the “Percent Effect” value is 6.723%.
In the case of `CSC(C)C(=O)NCCCc1cc(N)n(-c2ccccc2)n1` (configuration not stated) it was 6.591%; in that of `CS(=O)(=O)N1C[C@@H]2OCC(=O)N(CC3CC3)[C@@H]2C1`, -6.528%.
The same measure for `COc1ccc(C2CCN(S(=O)(=O)CCCC#N)CC2)cc1`: -10.18%; for `N#Cc1ccsc1C(=O)N1CCCN(Cc2cscn2)CC1`: 105.7%; for `CN(CCc1ncnn1-c1ccccc1Cl)C1CCS(=O)(=O)C1` (configuration not stated): 107.4%.
Turning to `COCC(=O)NC[C@@]1(COc2cccnc2)C[C@@H](O)[C@@H](O)C1.Cl`, the “Percent Effect” value came out at -0.8237%.
The same measure for `CCC[C@@H]1CN(C(=O)c2conc2-c2ccccc2)C[C@H]1N(C)C`: -6.905%; for `COC(=O)c1cccn1C1CCN(C(=O)c2ccc(C)[nH]c2=O)CC1`: 102.8%; for `CCN1CCN(CC(O)c2ccc(F)cc2)CC1` (configuration not stated): 5.506%.
The same measure for `Cc1n[nH]c(C)c1CCNC(=O)C1CCCN(Cc2ccco2)C1` (configuration not stated): -10.07%.
In the case of `COc1cc(S(=O)(=O)Nc2cn[nH]c2)ccc1Br` it was 20.8%.
Turning to `O=C(NCc1cc(Br)cs1)Nc1cn[nH]c1`, the “Percent Effect” value came to 79.99%.
Take `CC(C)(CO)Nc1cc(-c2cn[nH]c2)ncn1.Cl`: the “Percent Effect” value is reported as 116.8%.
For the molecule `COc1cc(C(=O)NCC2CCCN(Cc3ccco3)C2)ccn1` (configuration not stated), the “Percent Effect” value came to 2.476%.
In the case of `CC(C)C(NC(=O)c1ccc(Cl)cc1Cl)C(=O)Nc1ccn(C)n1` (configuration not stated) it was -7.418%; in that of `Cc1ccc(Oc2ncccc2CNC(=O)C2COC(=O)N2)c(F)c1F` (configuration not stated), 65.92%.
In the case of `COc1ccc(C(=O)N2CC(=O)N(C3CCC3)CC(O)C2)c(OC)c1` (configuration not stated) it was 143.6%.
In the case of `CN(C)[C@@H]1CCN(c2ncc(F)cn2)[C@H]1Cc1ccncc1.O=C(O)C(F)(F)F.O=C(O)C(F)(F)F` it was 2.593%.
`CO[C@@H]1CC[C@H]2[C@H]1OCCN2C(=O)c1nn(C)c2ccccc12`: the “Percent Effect” value is recorded as 115.4%.
With `CNCC(=O)N1CCCC1c1nc(C(C)C)no1` (configuration not stated), the “Percent Effect” value is given as 10.93%.
